Compound activity deposited in PubChem by several laboratories.
Hits are enriched below; roughly 2% of the tested compounds scored in any of these assays.
CHT inh: inhibitors of human choline transporter CHT | High affinity choline transporter 1 (Homo sapiens), Q9GZV3 | CHT-expressing cells, membrane potential dye, choline response; active compounds read low | B-score at 10 µM | actives 0.86% (n = 310,000) | AID 488975, 2010;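 active = B-score over 3 SD under the library average, and starting fluorescence ratio not unusually high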;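 also: choline stimulus applied at its EC90 after an EC20 pre-addition; B-score computed on integrated fluorescence ratio after choline addition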
EP2 mod: EP2 receptor modulators, cAMP readout, primary screen, cell-based, HTRF cAMP, PGE2 stimulation; EP2-expressing cells, cAMP HTRF FRET, PGE2 co-stimulation; induction, % at 25 µM; actives 0.83% (n = 260,000); Prostaglandin E2 receptor EP2 subtype (Homo sapiens), P43116;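 active = compounds whose cAMP rise, as percent of the full-agonist control response, exceeds 60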;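 also: rat C6 glioma line stably carrying human EP2 under a CMV promoter; the protocol text gives 20 µM as final concentration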
Target sequence (P43116 whole entry, looked up): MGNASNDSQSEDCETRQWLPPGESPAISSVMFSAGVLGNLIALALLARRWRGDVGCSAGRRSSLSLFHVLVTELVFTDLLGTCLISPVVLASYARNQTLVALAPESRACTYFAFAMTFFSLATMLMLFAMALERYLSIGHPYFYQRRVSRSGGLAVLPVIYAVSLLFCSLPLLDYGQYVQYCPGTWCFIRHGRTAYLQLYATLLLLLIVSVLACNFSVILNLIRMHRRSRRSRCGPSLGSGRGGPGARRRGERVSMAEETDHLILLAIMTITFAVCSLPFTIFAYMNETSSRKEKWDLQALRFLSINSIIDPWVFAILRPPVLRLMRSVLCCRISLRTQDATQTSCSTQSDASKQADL
PGE2 EP2 inh: human EP2 receptor antagonists, primary screen, TR-FRET cAMP, C6 glioma cells. inhibition, % at 25 µM. C6 glioma cells expressing human EP2; cells stimulated with saturating PGE2. Prostaglandin E2 receptor EP2 subtype (Homo sapiens), P43116. actives 0.52% (n = 260,000). AID 1422, 2008;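 active = percent inhibition above 40 after rounding to a whole number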;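 also: rat C6 glioma host cells with rolipram phosphodiesterase inhibitor present; the protocol text gives 20 µM as final concentration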
CHT allo act: CHT positive allosteric modulators, primary screen, cell-based, membrane potential dye, choline EC20. AID 488977, 2010. B-score at 10 µM. CHT-expressing cells; active compounds read high; LV-AA mutant CHT in HEK293 cells. actives 0.49% (n = 310,000). High affinity choline transporter 1 (Homo sapiens), Q9GZV3;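 active = initial fluorescence not abnormally high and integrated response B-score, plate-corrected, over 3 SD above library mean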
CHT block conf: CHT inhibitors, confirmation, cell-based, membrane potential dye, duplicate; shares compounds with CHT inh; CHT-expressing cells, choline membrane potential dye; LV-to-AA substituted CHT, HEK293 cells; CHT activity remaining % of control (active compounds read low), % at 10 µM; actives 70% (n = 2,400); AID 493221, 2011;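 active = choline transporter activity left, mean of duplicates at 10 µM, below buffer-only control mean minus 3 SD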;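 also: depolarization triggered by choline at its EC90 following an EC20 pre-addition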
HEK293 CHT ctr: membrane potential effects in parental HEK293, counter-screen for CHT inhibitor project, cell-based, membrane potential dye; shares compounds with CHT inh; choline response; active = decrease or increase beyond buffer ±3SD; membrane potential ratio readout (active if shifted either direction beyond buffer ±3SD; no single direction) at 10 µM; actives 4% (n = 2,400); AID 493222, 2011;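 also: parental cells lack the transporter so any hit is non-specific; ratio is peak minus trough fluorescence over baseline after EC90 choline challenge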
Large screens that a line does not name were inactive (follow-up assays come after a bar, where shown).

Oc1ccc(Cl)cc1C1=NNC(c2cccs2)C1 (stereo unspecified)	none
Cc1ccc([C@@H]2CC=C(C(=O)O)[C@H](c3ccc(Cl)cc3)N2S(=O)(=O)c2ccc(C)cc2)cc1	none (no result: EP2 mod, PGE2 EP2 inh)
Cn1c(NC(=O)CCC2CCCCC2)cc(=O)n(C)c1=O	CHT inh -6.4 | CHT block conf inactive | HEK293 CHT ctr inactive
CCC(C(=O)O)[n+]1c(C)cc(C)cc1C (stereo unspecified)	none (no result: CHT inh, CHT allo act)
Cc1cccc(-c2nnc(SCC#N)n2-c2ccccc2)c1	none
CC(O)CN(Cc1ccc2c(c1)OCO2)Cc1coc2ccccc2c1=O (stereo unspecified)	none (no result: CHT inh, CHT allo act)
COc1ccc(OCC(=O)Nc2c(C(=O)N3CCC(N4CCCCC4)CC3)oc3ccccc23)cc1	none (no result: EP2 mod, PGE2 EP2 inh)
Cc1ccc(-c2cc(C(=O)Nc3cccc(O)c3)no2)cc1	none (no result: CHT inh, CHT allo act)
O=[N+]([O-])c1ccc(S(=O)(=O)Nc2nc(-c3ccccc3)cs2)cc1	CHT inh -5.6 (no result: EP2 mod, PGE2 EP2 inh) | CHT block conf 58% | HEK293 CHT ctr inactive
CC[n+]1c(C)sc2c3cccc4c3c(cc21)-c1ccccc1-4	none (no result: CHT inh, CHT allo act)
CCCC1=NN2C(=N)/C(=C\c3ccc(SCc4ccco4)o3)C(=O)N=C2S1	CHT inh -5.8 | CHT block conf 69% | HEK293 CHT ctr inactive
CC(C)c1nc(C(=O)N2CCCC(N3CCN(c4cccc(Cl)c4)CC3)C2)cs1 (stereo unspecified)	CHT inh -12 (no result: EP2 mod, PGE2 EP2 inh) | CHT block conf 2.6% | HEK293 CHT ctr inactive
CSc1ccc(C(=O)C2CCCN(C(=O)c3nonc3C)C2)cc1 (stereo unspecified)	CHT inh -5.7 (no result: EP2 mod, PGE2 EP2 inh) | CHT block conf 60% | HEK293 CHT ctr inactive
CCc1ccc(OCC(=O)N2CCN(c3ccccc3F)CC2)cc1	CHT inh -5.5 | CHT block conf inactive | HEK293 CHT ctr inactive
COc1ccc2nc(CN3CCc4c(nc(N5CCCC5)[nH]c4=O)C3)ccc2c1	none (no result: CHT inh, PGE2 EP2 inh, CHT allo act)
O=C(COc1ccccc1)N1CCN(c2nnc(-c3ccccc3)c3ccccc23)CC1	CHT inh -5.21 | CHT block conf inactive | HEK293 CHT ctr inactive
Cc1ccc(S(=O)(=O)N2[C@@H](c3ccc(F)cc3)C(C(=O)O)=CC[C@H]2c2ccc(C(C)C)cc2)cc1	CHT inh -6.3 (no result: EP2 mod, PGE2 EP2 inh) | CHT block conf 65% | HEK293 CHT ctr inactive
O=C(Nc1c(C(=O)N2CCC(N3CCCCC3)CC2)oc2ccccc12)c1c(F)cccc1F	none (no result: EP2 mod, PGE2 EP2 inh)
Cn1c(CN2CCN(CCO)CC2)c(C#N)c2ccccc21	CHT inh -5.3 | CHT block conf 41% | HEK293 CHT ctr inactive
O=C(COc1ccc(F)cc1)Nc1c(C(=O)N2CCC(N3CCCCC3)CC2)oc2ccccc12	CHT inh -12 (no result: EP2 mod, PGE2 EP2 inh) | CHT block conf 29% | HEK293 CHT ctr inactive
c1ccc(CCNc2c3c(nc4ncnn24)CCC3)cc1	CHT inh -7.1 | CHT block conf 44% | HEK293 CHT ctr inactive
COc1cc(/C=C2/S/C(=N/S(=O)(=O)Cc3ccccc3)NC2=O)c([N+](=O)[O-])cc1OC	CHT inh -6.3 | CHT block conf 37% | HEK293 CHT ctr inactive
COc1cccc(C(=O)OCCCNC(=O)c2cc3ccccc3oc2=O)c1	none (no result: CHT inh, CHT allo act)
CCCc1nnc(NC(=O)c2nc(S(=O)(=O)Cc3ccc(C)cc3)ncc2Cl)s1	CHT inh -7.4 (no result: EP2 mod, PGE2 EP2 inh) | CHT block conf 7.6% | HEK293 CHT ctr inactive
CCOC(=O)c1c(-c2ccc(OC)cc2)csc1NC(=O)CC	none (no result: CHT inh, CHT allo act)
CC(NC(=O)CN(c1cccc(C(F)(F)F)c1)S(=O)(=O)c1ccc(Cl)c([N+](=O)[O-])c1)c1ccccc1 (stereo unspecified)	CHT inh -6.2 | CHT block conf inactive | HEK293 CHT ctr inactive
CCOC(=O)Cn1nc(-c2ccccc2)c2ccccc2c1=O	none
CCN(CC)C(=O)CN1N=C(c2ccc(OC)cc2)Cn2c(cc3ccccc32)C1=O	none (no result: CHT inh, PGE2 EP2 inh, CHT allo act)
Cc1csc(C(C#N)C(=O)c2cc3ccccc3o2)n1 (stereo unspecified)	CHT inh -5.3 | CHT block conf 61% | HEK293 CHT ctr inactive
Cn1c(=O)n(C)c2cc(C(=O)N3C4CCC3CC(c3ccc(F)cc3)C4)ccc21 (stereo unspecified)	none (no result: CHT inh, PGE2 EP2 inh, CHT allo act)
COc1cc(/C=C2\SC(=S)N(NC(=O)c3ccccc3O)C2=O)ccc1O	none (no result: EP2 mod, PGE2 EP2 inh)
Cc1ccc(-c2noc(CNc3ccccc3)n2)cc1	CHT inh -5.8 | CHT block conf 44% | HEK293 CHT ctr inactive
